Most compounds without a hit are left out; they make up all but 3.9% or so of the library.
BoNT-A LC inh2 = blocks Botulinum neurotoxin A light chain protease; multiplex microsphere protease substrate cleavage, flow cytometry; inhibition, % at 10 µM; 360,000 tested, 0.17% active; also: plate controls were buffer without enzyme for full effect and enzyme alone for no effect
Bead autofluor = flagged as autofluorescent in microsphere protease counterscreen; fluorescence intensity (no concentration beside the values); AID 624483; compound autofluorescence counterscreen, microsphere flow cytometry; hits give high values; 360,000 tested, 3.1% active; in the data active = fluorescence intensity above about 16000; inconclusive = no clear call, values can overlap the other calls
DUSP3 inh = inhibitors of human VHR1 phosphatase (DUSP3); recombinant VHR phosphatase, pNPP absorbance; inhibition, % at 13.3 µM; 290,000 tested, 0.52% active; in the data active = inhibition above about 50%
3CLpro inhibitor = SARS-CoV 3CLpro protease inhibition | P0C6X7 | recombinant SARS-CoV 3CLpro, quenched FRET peptide cleavage | inhibition, % at 6 µM | 290,000 tested, 0.14% active | AID 1706; in the data active = inhibition above about 12%
Anthrax LF prot = blocks Bacillus anthracis lethal factor protease; P15917; multiplex microsphere protease cleavage assay, LF; inhibition, % at 10 µM; 360,000 tested, 0.12% active; also: plate controls were buffer without enzyme for full effect and enzyme alone for no effect
BoNT F protease = blocks Botulinum neurotoxin F light chain protease; Multiplex microsphere protease cleavage assay, flow cytometry; inhibition, % at 10 µM; 360,000 tested, 0.22% active; AID 588497; in the data active = inhibition above about 35%, passing the limit was not always enough; inconclusive = no clear call, values can overlap the other calls; also: plate controls were buffer without enzyme for full effect and enzyme alone for no effect
The depositor's hits bear a star; ? = inconclusive; · = not tested or not shown. Rule as the data show it, unless noted: active = inhibition above about 30%; inconclusive = no clear call, values can overlap the other calls; inactive = below that.

SMILES	BoNT-A LC inh2	Bead autofluor	DUSP3 inh	3CLpro inhibitor	Anthrax LF prot	BoNT F protease
O=c1ccc(-c2ccccc2)nn1Cc1ccc(F)cc1Cl	0	3852	14	-1	-6	-18
CCOc1ccc2ccccc2c1C(=O)N1CCN(c2ccccc2)CC1	6	21404*	-2	5	1	6
CCC(C)n1c(NC(=O)c2ccccc2)c(C#N)c2nc3ccccc3nc21 (stereo not given)	27	7113	58*	-3	16	13
COc1ccc(-n2nnnc2S(=O)(=O)Cc2ccc(C(=O)O)cc2)cc1	6	17765*	-1	-1	-11	3
Cc1ccc2c(COC(=O)C3CSC4(C)CCC(=O)N34)cc(=O)oc2c1C (stereo not given)	-2	9074	·	·	-7	-1
CCN(c1ccccc1)c1ncnc2c1cnn2-c1ccccc1	0	5231	25	1	-4	-5
COc1ccccc1OCc1nnc(SCC(=O)c2cc(Cl)ccc2OC)o1	?	21782*	6	0	1	3
COc1ccc(NC(=O)C2CCCN2S(=O)(=O)c2cccc3nsnc23)c(OC)c1 (stereo not given)	-2	5936	60*	-1	-2	-6
O=C(CCC1CCCCC1)NNC(=O)NC12CC3CC(CC(C3)C1)C2	?	23967*	0	-7	0	0
COc1ccc(S(=O)(=O)Nc2ccccc2C(=O)N2CCOCC2)cc1Cl	-40	17400*	18	0	-13	-62
CC(C)CC(C(=O)O)N1C(=O)C2C3C=CC(C2C1=O)C1C(=O)N(C(CC(C)C)C(=O)O)C(=O)C31 (stereo not given)	-2	6296	1	5	-2	-5
Cc1ccccc1C(=O)Nc1ccccc1C(=O)NCc1ccccc1	0	21881*	7	-5	-3	-2
CN(/N=C/c1cccnc1)c1cnn(-c2ccc(F)c(Cl)c2)c(=O)c1Cl	?	11535	25	3	-20	36*
COc1ccc(-c2c(C)oc3ccc(C)cc23)cc1	-2	23892*	28	3	-9	-3
CCN(CC)c1ccc(/C=N/n2nnnc2N)c(O)c1	3	22051*	-8	-5	-5	-4
CN1CCN(S(=O)(=O)c2ccc(NC(=O)Cc3ccc([N+](=O)[O-])cc3)cc2)CC1	0	6101	0	0	-2	-4
O=C(c1cnc2c(c1)COc1ccc(Cl)cc1-2)c1ccccc1O	0	3569	50*	-1	-3	15
CC(=O)Nc1cc(OC(C)=O)c2nonc2c1OC(C)=O	0	11175	8	37*	1	-8
O=C1CC(c2ccccc2)c2cccc(F)c21 (stereo not given)	-2	3688	18	5	-11	6
CC(=O)Nc1ccc(Oc2cnc3ccccc3n2)cc1	0	24151*	10	-3	0	1
O=C(CCCCCNC(=O)N1CCn2c1nc1ccccc12)NCc1ccccc1Cl	1	5301	11	-7	0	-9
CC1=C(C(=O)OC(C)C)C(c2cccc(F)c2)n2ncnc2N1 (stereo not given)	-1	6449	7	-2	4	-3
Cc1ccc(NC(=O)CSc2nc3c(c(=O)[nH]2)CCC3)cc1C	-2	17130*	19	6	-2	-2
O=C(CCn1c(SCC(=O)NCc2ccco2)nc2ccccc2c1=O)NCCc1ccccc1	?	22374*	32	0	-3	2
COc1ccc(NS(=O)(=O)c2c(C)cc(C)cc2C)cn1	0	4412	19	2	0	-3
SMILES	BoNT-A LC inh2	Bead autofluor	DUSP3 inh	3CLpro inhibitor	Anthrax LF prot	BoNT F protease
CCOC(=O)C1(C)CCCN1C(=O)c1ccc2ccccc2c1 (stereo not given)	0	3930	·	·	-1	4
FC(F)Oc1ccccc1NC(=S)NCc1ccco1	0	23284*	22	2	-1	-3
CCC(C)NC(=O)c1cnn2c(C)c3c(nc12)CCCC3 (stereo not given)	1	10862	7	0	-2	-8
CCOC(=O)c1ccc(NC(=O)Nc2cccc(C)n2)cc1	0	2460	10	2	-1	1
CCCNC(=O)Cn1c(=O)oc2ccccc21	0	2700	12	1	1	-1
CCOc1cc(NC(=S)Nc2ccccc2)c(OCC)cc1NC(=O)c1ccccc1	-2	23797*	35	3	-3	-8
CCOC(=O)Cc1csc(SC(C)C(=O)NC2CCCCC2C)n1 (stereo not given)	-2	?	·	·	-4	11
CC1CCCCC12NC(=O)N(CC(=O)NCCc1c[nH]c3ccccc13)C2=O (stereo not given)	1	8087	·	·	1	-1
Cc1ccccc1CSCCNS(C)(=O)=O	-2	17003*	25	-1	-4	-2
CC(C)(O)C#Cc1ccc(C(=O)NCCC(=O)O)s1	-1	4626	14	1	-11	-1
CN(C)c1ccc(/C=N/NC(=O)CCc2nc3ccccc3[nH]2)cc1	0	4401	18	4	-4	-6
Cc1cc(O)ccc1Nc1cc(-c2cccc(N)c2)ncn1	0	3807	·	·	-7	-2
O=S1(=O)N[C@@H](Cc2ccccc2)COc2cc(N3CC[C@H](O)C3)ccc21	-1	4626	·	·	-5	-8
CCC(Sc1nc2sc(C(=O)OC)c(C)c2c(=O)n1N)C(=O)N(CC)CC (stereo not given)	2	21202*	21	-2	-6	1
Cn1c(=O)[nH]c(=O)c2c1nc(SCC(N)=O)n2Cc1cccc(Br)c1	-3	3994	52*	2	-19	31
COc1ccc(N(CC(=O)Nc2cc(Cl)ccc2OC)S(=O)(=O)c2c(C)noc2C)cc1	?	20289*	7	-4	-3	-5
COc1ccc(C(=O)N/N=C/c2sc3ccccc3c2O)cc1	21	2396	-7	0	8	-5
Cc1ccc(C(c2nc3ccccc3[nH]2)n2c(-c3ccccc3)nc3ccccc32)cc1 (stereo not given)	0	5351	·	·	6	-9
CCCCC(=O)Nc1nnc(CCc2ccccc2)s1	-4	4545	30	0	-11	-14
COC(=O)Nc1ccc(S(=O)(=O)N(C)C)cc1	0	20816*	-3	0	-3	-2
CN1CCCC1=Nc1ccccc1	0	3747	·	·	5	-1
CCOC(=O)N1CCN(C(=O)c2cc(C)c3c(C)nn(-c4ccccc4)c3n2)CC1	-1	23022*	0	2	1	-1
Cc1ccc(S(=O)(=O)NCCC(=O)NCc2cccnc2)cc1	1	5368	22	0	-10	-2
COc1ccc(C)cc1NC(=O)NCCC1=CCCCC1	-4	21584*	12	-5	-2	-5

Screening results from PubChem BioAssay.
